# Assay results published in PubChem BioAssay (EPA / NIEHS).
# Activity calls are given as the source filed them. How the source made its calls: active means hit-call score of the fitted dose curve at least 0.9, where 1 is the maximum; inactive means score below 0.9.
# Experiment: CCTE_Shafer_MEA_dev_burst_duration_mean: CCTE's Neural Network Formation Assay for Mean Burst Duration, Shafer Lab (AID 2284045);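 on AC50: curve fitted for loss meaning shorter burst duration than DMSO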
# Experimental: CCTE_Shafer_MEA_dev assay is conducted using Axion Biosystems 48 well microelectrode array (MEA) plates and Maestro recording system. Each well of the MEA plate contains a grid of 16 microelectrodes embedded in the culture surface. Electrically active cells, such as neurons, can be cultured over the electrodes, and electrical activity in these cells can be recorded extracellularly. The spontaneous firing of neurons is captured from each electrode on a microsecond timescale providing both temporally and spatially precise data. […] The CCTE_Shafer_MEA_dev assay uses primary cultures of rat cortical neurons. Recordings are made on days post-plating 5, 7, 9 and 12. As these cultures mature over time, neural networks develop functional activity and form cohesive networks in which electrical activity can be highly coordinated. CCTE_Shafer_MEA_dev_burst_duration_mean is 1 of 19 assay components of the CCTE_Shafer_MEA_dev assay. It measures the average time interval from the first spike (action potential firing) to the last spike in a singe-electrode burst (temporally-clustered group of spikes) during a recording in a microelectrode array (MEA) using Axion Biosystems Maestro 768 channel amplifier with the AxIS adaptive spike detector. The mean burst duration is averaged across the actively bursting electrodes to report a well-mean value. To collapse across multiple recordings made on days post-plating 5, 7, 9 and 12, the trapezoidal area-under-the-curve of the component is calculated.Data from the assay component CCTE_Shafer_MEA_dev_burst_duration_mean was analyzed into 1 assay endpoint. This assay endpoint, CCTE_Shafer_MEA_dev_burst_duration_mean, was analyzed in the negative analysis fitting direction relative to DMSO as the negative control and baseline of activity. Using a type of functional reporter, gain or loss-of-signal activity can be used to understand electrical activity.
# On the day prior to culture, each well was coated thoroughly with 150 uL of 0.05% polyethyleneimine (PEI, Sigma Cat P3143) in 50 mM HEPES (Sigma Cat H7523) at a pH of 8. The plate was incubated at 37C for one hour. PEI was rinsed out with 500 uL of sterile water three times. Plates were stored at 4C until the day of culture. This culture was plated at a seeding density of 1.5 x 10^5 cells/well on a 48-well MEA plate, prepared as described above. Cells were administered via a 25 uL media/laminin ([…]; Sigma Cat L2020-1MG) drop directly onto the microelectrode array, as adding the cells with the laminin results in better attachment than pre-coating with laminin. After 2 hours, an additional 475 uL of cortical media was added and the cells returned to the incubator. Exposure starts at day 0 of plating and is continued over twelve days of network development until the experiment is terminated. Cells are fed with fresh medium on DIV 5 and 9, following the recordings on those days. The entire volume of media in the well is exchanged and any vehicle or compound treatment is renewed. Complete details are found in OP-NHEERL/ISTD/SBB/TJS/2015-03-r0 (available on request, email shafer.tim@epa.gov). Measurement of the electrical activity is non-invasive, and recordings can be made from the same plate over multiple different days of the culture. In cortical neurons, this allows for the measurement of extracellular action potentials over the period during which networks form in the MEA plate.
Structure (SMILES),outcome,AC50
C[C@@H]1CCO[C@H]2Cn3cc(C(=O)NCc4ccc(F)cc4F)c(=O)c(O)c3C(=O)N12,inactive,
CCc1ccccc1,inactive,
O=C1CC2(CCCC2)CC(=O)N1CCCCN1CCN(c2ncccn2)CC1,inactive,
CC(C)O,inactive,
CC(CNC(=S)[S-])NC(=S)[S-].[Zn+2] (stereo not drawn),,9.67 µM (active)
Cc1[nH]n(C)c(=O)c1C(=O)c1ccc(C(F)(F)F)cc1S(C)(=O)=O,inactive,
c1cc2c3c(c1)ccc1cccc(c13)C2,inactive,
F,inactive,
CCCCCC(C)(CC)C(=O)NC (stereo not drawn),inactive,
CC(C)c1nn(C(=O)NC(C)(C)C)c(=O)n1N,inactive,
BrC1CC(Br)CC(Br)CC(Br)CC(Br)CC(Br)C1 (stereo not drawn),inactive,
[O]=[V]([OH])([OH])[OH],inactive,
CCCCCC=C(C)C(CC)CCO (stereo not drawn),inactive,
CN(C)CCCn1cc(C2=C(c3c[nH]c4ccccc34)C(=O)NC2=O)c2ccccc21,inactive,
C[C@@H]1CC[C@@H](C(C)(C)O)[C@H](O)C1,inactive,
CC(=O)N[C@@H](CC(=O)O)C(=O)O,inactive,
c1ccc2c(c1)ccc1c3ccccc3ccc21,inactive,
Brc1cc(Br)c(Oc2cc(Br)c(Br)cc2Br)cc1Br,inactive,
